CBFb RUNX1 block: qHTS Assay for Compounds Blocking the Interaction Between CBF-beta and RUNX1 for the Treatment of Acute Myeloid Leukemia; AlphaScreen CBFb-His/RUNX1-biotin binding, biochemical; Potency, µM (highest dose often 59.8 µM), for inactives: at the top dose activity, negative = inhibition, actives largely listed as inhibitors; 230,000 tested, under 10 active; also: % of control where 0% means no effect
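Inhibition was taken as any reduction in AlphaScreen signal from the CBF-beta–RUNX1 pair (His and biotin tags, 30 nM each), measured after compound (15 min) and bead (90 min) incubations at room temperature.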
D3 ag: qHTS of D3 Dopamine Receptor Agonist: qHTS; D(3) dopamine receptor (Homo sapiens), P35462; D3R DiscoveRx beta-arrestin cells, luminescence, 90 min; max activation, %; 410,000 compounds, 0.58% hits; in the data active = max activation above about 30%; also: 0% is about no effect
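Agonist-mode cell screen: cells plated at 1500/well and incubated overnight at 37 °C, then exposed to library compounds for 90 min at 37 °C. Detection reagent was added for 30–60 min at room temperature, and luminescence was read.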
Integrin act MD: qHTS for Activators of Integrin-Mediated Alleviation for Muscular Dystrophy. alpha7betagal myoblasts, beta-gal FDG fluorescence, 48 h. Potency, µM (series often up to 38.3 µM), for inactives: at the top dose activation, hits mostly activators. 350,000 compounds, 0.064% hits;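 also: potency is read from the fitted curve at half-maximal effect; 100% = response of the positive control SU9516; nearly all actives have a fitted effect of over 60% in size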
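alpha7betagal+/- myoblasts (passage 13, 250/well) treated 48 h at 37C with compounds at 1:260 dilution of DMSO stock. Lysed, then beta-galactosidase activity read as FDG fluorescence (ex 480/em 540) after 30 min, with pre-read for autofluorescence.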
MBNL1-CUG inh: qHTS Assay for Inhibitors of MBNL1-poly(CUG) RNA binding | AID 2675, 2010 | Muscleblind-like protein 1 (Homo sapiens), Q9NR56 | 280,000 compounds, 0.036% hits | Potency, µM (doses to about 57.5 µM), for the others: at the top dose activity change, negative = inhibition, usual class: inhibitors | TR-FRET MBNL1-His/biotin-(CUG)12 binding, 665/545 ratio; active = well fitted inhibition curve with a large enough effect in the signal ratio, with a control signal flat, not every such curve was filed as active; inconclusive = small, poorly fitted or top-dose-only effect, or effect the other way, or a change in a side signal; inactive = no such curve, though single readings can be large or run the other way; the % refers to the signal ratio; also: potency is read from the fitted curve at half-maximal effect; % is scaled to controls: 0 for no effect and ±100 for the full control effect
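MBNL1-His + Biotin-(CUG)12, cpd titration 92 nM–58 uM; Tb anti-His Ab 0.055 ng/ul, SA-XL665 5 nM (final); 60 min RT; ratiometric 665/545 nm, Ex 340 nm; normalized to buffer and full-complex controls.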
DRD3 antagonist: qHTS of D3 Dopamine Receptor Antagonist: qHTS | max response, negative = inhibition, % | AID 652054, 2013 | D3R cells, DiscoveRx beta-arrestin luminescence, antagonist mode; active compounds read low | D(3) dopamine receptor (Homo sapiens), P35462 | 360,000 compounds, 2.5% hits; in the data active = max response below about -50%; inconclusive = no clear call, values can overlap the other calls; also: % is scaled to controls: 0 for no effect and ±100 for the full control effect
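Cells plated overnight at 1500 cells/well, then exposed to library compounds with dopamine controls for 90 minutes at 37 degrees C. DiscoveRx reagent added for 30–60 minutes at room temperature; luminescence read, quantitative HTS format.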
PTHR1 agonist: qHTS for PTHR1 Agonists: Primary Screen; HEK293 GP2 PTHR1 cells, GloSensor cAMP luminescence, 1 h; 410,000 compounds, 0.075% hits; Potency, µM (doses to about 115 µM), for the others: at the highest dose activation, most hits filed as activators; Parathyroid hormone/parathyroid hormone-related peptide receptor (Homo sapiens), Q03431; AID 743266, 2014; also: potency is read from the fitted curve at half-maximal effect; nearly all actives have a fitted effect of over 55% in size
Target sequence (Q03431 whole entry, looked up): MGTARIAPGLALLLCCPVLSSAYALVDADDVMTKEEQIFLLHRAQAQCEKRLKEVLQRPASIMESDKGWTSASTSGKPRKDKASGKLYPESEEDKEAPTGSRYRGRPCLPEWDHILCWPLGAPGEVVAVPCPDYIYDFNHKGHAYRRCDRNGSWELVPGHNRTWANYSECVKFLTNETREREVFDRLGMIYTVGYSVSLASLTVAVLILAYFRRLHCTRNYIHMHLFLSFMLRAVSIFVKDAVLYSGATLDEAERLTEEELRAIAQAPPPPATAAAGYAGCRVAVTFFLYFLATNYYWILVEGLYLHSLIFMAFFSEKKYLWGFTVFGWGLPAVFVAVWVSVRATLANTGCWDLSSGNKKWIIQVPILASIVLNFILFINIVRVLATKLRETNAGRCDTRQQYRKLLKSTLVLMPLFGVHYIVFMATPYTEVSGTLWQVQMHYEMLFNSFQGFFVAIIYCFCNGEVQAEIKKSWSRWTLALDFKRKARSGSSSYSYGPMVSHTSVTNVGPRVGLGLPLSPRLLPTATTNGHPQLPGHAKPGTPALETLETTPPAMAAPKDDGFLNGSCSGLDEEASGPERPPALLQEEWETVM
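HEK-293-derived GP2 cells expressing PTHR1 and a GloSensor cAMP reporter, 3,000/well, plated overnight, given luciferin plus IBMX (each 0.5 mM as added) for 1 h at 37 °C, then compound for 1 h at 37 °C. Luminescence was read after 15 min at room temperature.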
Active calls of the source: *; i = inactive; ? = inconclusive; . = no result given; [ ] = another dose, or the depositor's remark. Shown are actives, neighbours in structure and some others; about 2.8% of the full set was active somewhere. Unless noted, calls follow the shape of the dose curve; as a rule, active = well fitted curve in the direction sought with a large enough effect; inconclusive = small, poorly fitted or top-dose-only effect, or another doubt; inactive = no such curve, though single readings can be large; an effect the other way counts as inactive or inconclusive.

SMILES | CBFb RUNX1 block | D3 ag | Integrin act MD | MBNL1-CUG inh | DRD3 antagonist | PTHR1 agonist
O=C(NNS(=O)(=O)c1ccc(Cl)cc1)c1cccs1 | -6.3% | 8.0 | 10.9% | -5.6% | -61.5* | ?
COc1ccc(C)cc1NC(=O)CCN1CCN(C/C=C/c2ccccc2)CC1 | . | -15.1 | -14.7% | -2.0% | -52.4* | -8.1%
S=C(NCCCN1CCOCC1)N(Cc1ccccc1)Cc1ccccc1 | . | -2.3 | -18.7% | 3.3% | -93.1* | i
CCOc1ccc(OCCOCCN2CCOCC2)cc1 | 0.6% | -2.3 | 1.3% | -1.2% | ? | i
Cc1ccc(-n2nc3c(c2NC(=O)c2cccs2)CSC3)cc1 | -3.7% | -6.5 | -1.3% | -4.2% | -4.6 | 6.5%[57.5 µM]
COc1ccccc1N1CCN(C(=O)c2ccc3c(c2)NC(=O)C(CSCc2ccccc2C)N3)CC1 (stereo not drawn) | . | . | . | 12.9% | . | .
CCC(NS(=O)(=O)c1ccc(C)cc1)C(=O)N1CCOCCOCCOCCOCC1 (stereo not drawn) | . | 7.0 | 5.4% | -5.3% | 7.8 | i
CCCc1nnc(SCC(=O)N2CCCC(C)C2)n1CCOC (stereo not drawn) | -16.2% | -6.6 | -19.5% | -6.4% | -57.9* | i
O=C1COc2ccc(C(=O)COC(=O)c3ccccc3F)cc2N1 | . | -0.9 | -3.3% | . | -50.8* | -30.8%
CNC(C)C(=O)NC(C(=O)NC(C)C(=O)Nc1cccc2ccccc12)C(C)C (stereo not drawn) | . | -5.0 | . | . | -19.8 | -17.8%
Cc1ccc(SCCOCCN2CCOCC2)cc1 | . | -10.2 | 11.3% | -12.4% | -26.6 | -7.3%
S=C(NCCc1ccccc1)NC1CC2CCC(C1)N2Cc1ccccc1 (stereo not drawn) | -1.2% | -14.2 | -48.6% | -3.8% | -73.6* | -13.9%
O=C(Nc1ccccc1C(=O)NC(Cc1c[nH]c2ccccc12)C(=O)O)c1ccco1 (stereo not drawn) | 4.7% | 4.3 | 9.6% | -6.5% | -54.5* | i
COCCOc1cc(NCc2ccccc2)c2ncn(C(C)C)c2c1 | . | -14.7 | -32.0% | . | -70.6* | -20.3%
COc1ccccc1NC(=O)c1cc2ccccc2o/c1=N\O | -0.1% | -4.0 | -26.6% | 15.5% | -21.1 | -36.1%
O=C(Nc1nc2ccccc2s1)c1cc(-c2ccco2)nc2ccccc12 | -5.1% | -2.2 | 0.2% | 16.6% | 2.1 | -14.0%
COc1ccc2cc3cc(C(=O)NCCN4CCN(Cc5ccccc5)CC4)oc3nc2c1 | -2.9% | -12.4 | 0.0% | ? | -60.9* | -19.6%[57.5 µM]
COc1ccc(OC)c(-c2cc(C(=O)Nc3c(C)nn(Cc4ccccc4C)c3C)no2)c1 | -7.2% | 33.3* | -25.0% | -1.4% | 21.4 | i
CCc1nn(CC(=O)N2CCN(c3ccc(OC)cc3)CC2)c(=O)c2cc3occc3n12 | . | 34.0* | -6.1% | 1.6% | 7.8 | -4.7%
Cc1c(N/N=C(\C#N)C(=O)c2ccccc2)c(=O)n(-c2ccccc2)n1C | -1.4% | -19.9 | -10.0% | 18.8% | -67.6* | -73.3%
COc1cc(NC(=O)CCN2CCN(C/C=C/c3ccccc3)CC2)cc(OC)c1 | . | 2.6 | -5.1% | -1.1% | -58.6* | i
COc1ccc(N=C2NC(=O)S/C2=C\c2ccc(N(C)C)cc2)cc1 | -5.4% | -15.8 | 12.0% | 12.8% | -66.0* | -18.1%
O=[N+]([O-])c1ccc(O)c(C=Nc2ccc3c(c2)OCCO3)c1 | 16.2% | 2.8 | 0.1% | -7.0% | -14.4 | -29.3%
CCN(CC)S(=O)(=O)c1cccc(C(=O)Oc2cccnc2)c1 | 5.1% | -4.9 | 25.1% | -4.1% | -53.1* | -18.4%[57.5 µM]
CC(C)OC(=O)N(C)C[C@@H]1OCc2cnnn2CCCC(=O)N([C@@H](C)CO)C[C@H]1C | . | 0.5 | -12.9% | . | 11.5 | -9.4%
SMILES | CBFb RUNX1 block | D3 ag | Integrin act MD | MBNL1-CUG inh | DRD3 antagonist | PTHR1 agonist
CCC(=O)Nc1nc2ccccc2n1CCN(CC)CC | 11.3% | -32.9 | 7.0%[7.66 µM] | -3.5% | -19.6 | -2.8%[57.5 µM]
O=c1[nH]c(=O)n(Cc2ccccc2)c2c1C(C(F)(F)F)(C(F)(F)F)N=C(c1ccco1)N2 | -1.3% | 1.5 | 24.7% | -0.9% | 31.6 | -17.7%
CN(C)C(CNC(=O)c1ccc(Br)cc1)c1ccco1 (stereo not drawn) | . | -25.0 | 5.6% | -0.8% | -63.2* | i
O=C(O)c1cccc([N+](=O)[O-])c1 | -2.1%[21.7 µM] | . | . | . | . | .
Cc1ccc(C(=O)OCc2nc3ccsc3c(=O)[nH]2)o1 | . | -3.6 | 7.4% | . | -3.6 | i
CCNC(=O)CSc1nnc(-c2ccccc2Br)n1-c1cccc(C(F)(F)F)c1 | 0.6% | -3.9 | -18.9% | ? | 9.7 | -10.7%
O=C1CC(=O)OC(c2ccc([N+](=O)[O-])cc2)O1 | . | -10.0 | -65.8% | . | -86.6* | -94.0%
O=C(/C(=C/c1ccc(Cl)cc1)c1nc2ccccc2[nH]1)c1ccccc1 | -0.7% | -5.9 | -68.3% | 0.2% | -74.8* | -27.9%
CCOC(=O)C1CCN(CC(C)(C)NS(=O)(=O)c2ccc(C)cc2)CC1 | . | -15.1 | -10.2% | 0.5% | 9.7 | 5.5%
COC(=O)c1c(NS(=O)(=O)c2cccs2)sc2c1CCCC2 | -1.3% | -4.3 | 20.0% | 2.4% | -56.8* | -19.0%
COc1ccc(CN2C(=O)CCCC2(C)c2nc3ccccc3[nH]2)cc1 (stereo not drawn) | . | 7.9 | . | . | 5.8 | -9.3%
COc1ccc(C2/C(=C(/O)c3ccccc3)C(=O)C(=O)N2CCN2CCOCC2)c(OC)c1 (stereo not drawn) | 1.5% | -0.4 | 7.8% | 9.3% | -56.5* | -10.4%[57.5 µM]
CCOc1ccccc1NC(=O)NCCn1c(=O)oc2ccc(C)cc21 | . | -11.5 | . | . | . | i
O=C1NC[C@H](Cc2ccc(O)cc2)N(C[C@H]2CCCN2C[C@H](Cc2ccc(O)cc2)N2C[C@H](Cc3ccc(O)cc3)N(CCc3ccccc3)C(=O)C2=O)C1=O | . | -2.2 | . | . | -70.3* | 20.0%
COc1cc(/C=C2/CC/C(=C/c3ccc(O)c(OC)c3)C2=O)ccc1O | -12.5% | 9.3 | 9.9% | ? | -15.0 | -85.7%
Cc1cccc(N2CCN(C(=O)c3cn(CC(C)C)c(=O)c4c3c3ccccc3n4C)CC2)c1C | . | 30.1* | . | . | . | -71.9%
CC[C@@H](C)CCCCC(=O)N[C@H](CCN)C(=O)N[C@@H](C(=O)N[C@H](CCN)C(=O)N[C@@H]1CCNC(=O)C([C@@H](C)O)NC(=O)[C@@H](CCN)NC(=O)[C@@H](CCN)NC(=O)[C@@H](CC(C)C)NC(=O)[C@@H](Cc2ccccc2)NC(=O)[C@@H](CCN)NC1=O)[C@@H](C)O (stereo partly drawn) | . | 6.6 | . | . | . | .
CS(=O)(=O)c1ccc(-n2nnc3ccccc32)c([N+](=O)[O-])c1 | . | -11.2 | -38.9% | ? | ? | i

High-throughput results as filed in PubChem BioAssay.
